Of roughly 7,900 targets only a part is listed; those with a hit were picked by preference. About 0.6% of all pairs of compound and target were hits. Unmarked numbers belong to inactive results.
Legend:
Assay in all cases: log2 fold change, soluble protein after heating vs DMSO (PISA); higher = thermal stabilisation; K562 cells, 10 uM, 30 min; active = over 0.2 and 3.5 SD of the protein, either way, in both replicates (recomputed)
[1] = compound: CS(=O)(=O)c1ccc(-c2cnc(N)c(C(=O)Nc3ccccc3)n2)cc1
Summary of the method: (§1)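 Soluble protein was quantified by TMTpro 16plex LC-MS/MS after channel sums were equalised. It was obtained as the supernatant after 21,000xg for 90 min from pooled aliquots of K562 cells (2×10^6 cells/mL, 10 μM compound, 30 min) heated for 3 min across 48°C-58°C and extracted in PBS with 0.5% NP-40 at 4°C. Thermal stability values are relative to control samples and come from duplicates. They are given as log2 fold changes.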

[2] = compound: C[C@@H](Oc1cc(-c2cnn(C3CCNCC3)c2)cnc1N)c1c(Cl)ccc(F)c1Cl [crizotinib]
Summary of the method: as §1

[3] = compound: C[C@@H]1COCCN1C2=NC(=NC(=C2)C3(CC3)S(=O)(=O)C)C4=C5C=CNC5=CC=C4
Summary of the method: as §1

[4] = compound: C[C@H](C1=CC=C(C=C1)C(=O)NC2=C3C=CNC3=NC=C2)N
Summary of the method: as §1

[5] = compound: C[C@H](Nc1ncnc2nc[nH]c12)c1cc2cccc(Cl)c2c(=O)n1-c1ccccc1 [duvelisib]
Summary of the method: as §1

[6] = compound: Cc1cc(Nc2cc(CN3CCOCC3)c3nc(C)c(Cc4ccc(Cl)cc4F)n3n2)n[nH]1 [gandotinib]
Summary of the method: as §1

[7] = compound: Cc1cc(Nc2cc(N3CCN(C)CC3)nc(Sc3ccc(NC(=O)C4CC4)cc3)n2)n[nH]1 [tozasertib]
Summary of the method: as §1

[8] = compound: Cc1cc(SCc2sc(-c3ccc(C(F)(F)F)cc3)nc2C)ccc1OCC(=O)O
Summary of the method: as §1

[9] = compound: Cc1ccc(-n2nc(C(C)(C)C)cc2NC(=O)Nc2ccc(OCCN3CCOCC3)c3ccccc23)cc1 [doramapimod]
Summary of the method: as §1

[10] = compound: Cc1ccc(C(=O)N(CCCN)[C@@H](c2nc3cc(Cl)ccc3c(=O)n2Cc2ccccc2)C(C)C)cc1 [ispinesib]
Summary of the method: as §1

Sequence of UniProt P01116 (P01116 whole entry, looked up): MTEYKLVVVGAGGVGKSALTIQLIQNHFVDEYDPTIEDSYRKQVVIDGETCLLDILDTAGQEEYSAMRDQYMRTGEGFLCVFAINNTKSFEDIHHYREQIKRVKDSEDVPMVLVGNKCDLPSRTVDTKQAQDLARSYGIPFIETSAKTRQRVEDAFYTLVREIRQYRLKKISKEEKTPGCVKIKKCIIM
Sequence of UniProt Q96EK5 (Q96EK5 whole entry, looked up): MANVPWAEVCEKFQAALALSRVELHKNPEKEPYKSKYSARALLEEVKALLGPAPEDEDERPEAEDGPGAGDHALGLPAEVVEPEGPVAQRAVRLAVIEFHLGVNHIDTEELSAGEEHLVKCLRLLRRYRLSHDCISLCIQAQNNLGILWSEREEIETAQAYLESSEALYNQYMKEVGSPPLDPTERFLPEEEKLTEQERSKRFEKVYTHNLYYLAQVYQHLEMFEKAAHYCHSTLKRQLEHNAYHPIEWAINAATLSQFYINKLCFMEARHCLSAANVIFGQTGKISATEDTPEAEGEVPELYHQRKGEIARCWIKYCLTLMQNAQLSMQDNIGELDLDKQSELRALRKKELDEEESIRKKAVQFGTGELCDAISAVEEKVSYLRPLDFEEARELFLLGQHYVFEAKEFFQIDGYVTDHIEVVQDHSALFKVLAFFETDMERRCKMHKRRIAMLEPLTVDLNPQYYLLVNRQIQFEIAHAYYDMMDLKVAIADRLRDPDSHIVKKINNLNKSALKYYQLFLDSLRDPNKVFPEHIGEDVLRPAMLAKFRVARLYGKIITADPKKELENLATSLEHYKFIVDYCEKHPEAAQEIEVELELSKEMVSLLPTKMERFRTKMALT
Sequence of UniProt Q86UP2 (Q86UP2 whole entry, looked up): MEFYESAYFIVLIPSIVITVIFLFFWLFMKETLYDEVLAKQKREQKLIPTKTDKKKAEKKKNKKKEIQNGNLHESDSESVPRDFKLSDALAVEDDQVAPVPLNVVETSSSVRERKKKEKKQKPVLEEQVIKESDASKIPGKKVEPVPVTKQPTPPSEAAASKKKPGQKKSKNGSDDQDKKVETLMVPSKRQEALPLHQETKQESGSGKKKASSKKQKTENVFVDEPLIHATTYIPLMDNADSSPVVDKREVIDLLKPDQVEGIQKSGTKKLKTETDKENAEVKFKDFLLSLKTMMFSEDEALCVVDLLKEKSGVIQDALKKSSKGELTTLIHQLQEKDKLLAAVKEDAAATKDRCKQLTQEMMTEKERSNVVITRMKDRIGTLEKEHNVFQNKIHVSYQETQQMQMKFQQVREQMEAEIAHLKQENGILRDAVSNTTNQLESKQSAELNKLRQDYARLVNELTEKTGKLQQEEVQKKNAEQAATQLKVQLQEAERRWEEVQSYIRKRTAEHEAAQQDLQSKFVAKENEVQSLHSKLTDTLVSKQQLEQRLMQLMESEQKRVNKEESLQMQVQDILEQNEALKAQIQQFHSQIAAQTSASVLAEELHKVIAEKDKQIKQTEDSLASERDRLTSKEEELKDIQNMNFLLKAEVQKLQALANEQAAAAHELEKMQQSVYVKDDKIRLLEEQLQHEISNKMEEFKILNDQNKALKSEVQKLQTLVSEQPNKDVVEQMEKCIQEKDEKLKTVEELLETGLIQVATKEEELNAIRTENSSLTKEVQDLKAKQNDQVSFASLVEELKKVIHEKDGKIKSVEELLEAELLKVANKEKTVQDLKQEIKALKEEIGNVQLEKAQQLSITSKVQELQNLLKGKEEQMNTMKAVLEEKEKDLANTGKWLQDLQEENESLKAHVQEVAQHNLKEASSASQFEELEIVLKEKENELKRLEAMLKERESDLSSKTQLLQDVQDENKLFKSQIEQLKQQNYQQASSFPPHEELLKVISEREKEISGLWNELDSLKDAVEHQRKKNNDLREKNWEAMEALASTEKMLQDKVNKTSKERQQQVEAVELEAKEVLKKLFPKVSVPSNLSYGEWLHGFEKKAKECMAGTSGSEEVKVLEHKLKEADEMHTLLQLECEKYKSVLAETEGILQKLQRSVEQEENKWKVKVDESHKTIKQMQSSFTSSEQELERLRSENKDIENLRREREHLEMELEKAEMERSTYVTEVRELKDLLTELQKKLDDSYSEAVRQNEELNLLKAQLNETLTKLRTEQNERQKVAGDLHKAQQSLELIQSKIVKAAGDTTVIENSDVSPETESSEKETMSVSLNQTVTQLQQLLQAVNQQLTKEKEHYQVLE
Sequence of UniProt Q9Y383 (Q9Y383 whole entry, looked up): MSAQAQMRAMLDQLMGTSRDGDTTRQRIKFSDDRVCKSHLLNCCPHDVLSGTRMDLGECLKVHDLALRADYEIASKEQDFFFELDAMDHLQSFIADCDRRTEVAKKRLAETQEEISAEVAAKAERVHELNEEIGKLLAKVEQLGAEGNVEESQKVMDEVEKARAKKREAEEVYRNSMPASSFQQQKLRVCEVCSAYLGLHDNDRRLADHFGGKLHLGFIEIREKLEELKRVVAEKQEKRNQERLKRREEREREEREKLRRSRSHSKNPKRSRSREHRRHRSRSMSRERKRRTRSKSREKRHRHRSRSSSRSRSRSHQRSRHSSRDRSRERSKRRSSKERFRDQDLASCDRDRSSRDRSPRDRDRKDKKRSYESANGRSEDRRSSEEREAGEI
Sequence of UniProt Q14681 (Q14681 whole entry, looked up): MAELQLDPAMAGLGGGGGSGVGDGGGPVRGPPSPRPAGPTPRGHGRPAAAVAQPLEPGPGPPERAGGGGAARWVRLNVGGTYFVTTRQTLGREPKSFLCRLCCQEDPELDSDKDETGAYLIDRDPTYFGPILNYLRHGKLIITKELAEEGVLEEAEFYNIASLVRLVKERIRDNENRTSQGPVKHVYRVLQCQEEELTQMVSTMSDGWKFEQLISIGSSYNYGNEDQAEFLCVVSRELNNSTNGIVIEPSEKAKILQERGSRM
Sequence of UniProt Q8IWB1 (Q8IWB1 whole entry, looked up): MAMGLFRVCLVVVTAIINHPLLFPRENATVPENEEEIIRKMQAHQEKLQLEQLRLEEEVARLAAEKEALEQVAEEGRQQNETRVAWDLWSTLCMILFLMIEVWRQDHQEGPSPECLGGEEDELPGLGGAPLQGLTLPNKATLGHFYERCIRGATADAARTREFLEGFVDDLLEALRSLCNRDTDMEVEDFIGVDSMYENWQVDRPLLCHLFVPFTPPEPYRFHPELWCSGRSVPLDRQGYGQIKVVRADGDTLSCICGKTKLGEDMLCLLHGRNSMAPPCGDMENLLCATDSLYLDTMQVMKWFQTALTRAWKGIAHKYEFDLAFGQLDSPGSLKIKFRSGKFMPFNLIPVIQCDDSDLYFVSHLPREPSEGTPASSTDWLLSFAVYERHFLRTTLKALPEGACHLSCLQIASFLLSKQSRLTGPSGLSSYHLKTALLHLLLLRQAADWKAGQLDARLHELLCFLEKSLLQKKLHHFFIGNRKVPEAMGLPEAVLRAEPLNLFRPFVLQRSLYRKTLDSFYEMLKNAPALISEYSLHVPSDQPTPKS
Sequence of UniProt Q9Y2X0 (Q9Y2X0 whole entry, looked up): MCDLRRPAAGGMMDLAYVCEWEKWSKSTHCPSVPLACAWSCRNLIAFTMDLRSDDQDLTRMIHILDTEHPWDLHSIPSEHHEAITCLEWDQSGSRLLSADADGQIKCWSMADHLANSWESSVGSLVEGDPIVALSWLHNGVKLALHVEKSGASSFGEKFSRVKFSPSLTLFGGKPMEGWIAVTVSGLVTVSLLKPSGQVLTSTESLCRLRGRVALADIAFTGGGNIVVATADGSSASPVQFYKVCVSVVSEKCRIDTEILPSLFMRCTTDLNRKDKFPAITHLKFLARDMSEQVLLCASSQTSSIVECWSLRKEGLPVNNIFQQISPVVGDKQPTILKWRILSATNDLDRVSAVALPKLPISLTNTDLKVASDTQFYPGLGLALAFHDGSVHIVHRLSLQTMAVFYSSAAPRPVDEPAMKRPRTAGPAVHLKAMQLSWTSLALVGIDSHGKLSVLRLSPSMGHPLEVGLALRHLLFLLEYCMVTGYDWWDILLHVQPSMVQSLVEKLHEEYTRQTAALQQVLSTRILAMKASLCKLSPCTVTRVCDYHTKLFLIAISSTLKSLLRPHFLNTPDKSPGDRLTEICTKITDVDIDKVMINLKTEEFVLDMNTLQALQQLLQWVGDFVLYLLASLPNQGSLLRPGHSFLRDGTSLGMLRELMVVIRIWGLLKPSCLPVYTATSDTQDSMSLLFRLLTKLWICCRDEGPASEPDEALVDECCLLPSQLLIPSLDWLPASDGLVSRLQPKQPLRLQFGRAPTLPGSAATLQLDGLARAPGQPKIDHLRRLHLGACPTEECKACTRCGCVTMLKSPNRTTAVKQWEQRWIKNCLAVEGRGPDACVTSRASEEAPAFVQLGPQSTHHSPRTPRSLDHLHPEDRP
Sequence of UniProt P14174 (P14174 whole entry, looked up): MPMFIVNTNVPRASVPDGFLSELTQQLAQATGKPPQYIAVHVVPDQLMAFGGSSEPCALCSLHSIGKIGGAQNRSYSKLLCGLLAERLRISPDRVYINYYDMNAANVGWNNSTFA
Sequence of UniProt P02545 (P02545 whole entry, looked up): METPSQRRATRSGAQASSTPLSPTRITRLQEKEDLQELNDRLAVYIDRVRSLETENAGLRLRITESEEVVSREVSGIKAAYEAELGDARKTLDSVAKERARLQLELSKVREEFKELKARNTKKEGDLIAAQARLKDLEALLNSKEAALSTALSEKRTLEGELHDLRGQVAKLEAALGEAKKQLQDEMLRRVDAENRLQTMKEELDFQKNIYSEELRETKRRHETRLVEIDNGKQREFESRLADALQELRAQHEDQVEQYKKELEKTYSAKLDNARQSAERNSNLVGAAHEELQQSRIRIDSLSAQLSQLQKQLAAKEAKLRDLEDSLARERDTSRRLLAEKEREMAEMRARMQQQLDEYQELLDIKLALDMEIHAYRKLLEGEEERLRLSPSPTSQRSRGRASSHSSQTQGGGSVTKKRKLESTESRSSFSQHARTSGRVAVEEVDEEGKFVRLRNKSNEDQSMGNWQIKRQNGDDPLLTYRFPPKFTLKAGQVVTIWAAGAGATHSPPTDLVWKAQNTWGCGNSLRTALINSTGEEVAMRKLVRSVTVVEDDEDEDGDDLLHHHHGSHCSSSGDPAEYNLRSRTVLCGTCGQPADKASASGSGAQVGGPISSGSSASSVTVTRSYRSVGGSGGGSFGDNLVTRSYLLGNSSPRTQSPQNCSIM

Row | Target | log2 fold change [1] | log2 fold change [2] | log2 fold change [3] | log2 fold change [4] | log2 fold change [5] | log2 fold change [6] | log2 fold change [7] | log2 fold change [8] | log2 fold change [9] | log2 fold change [10]
1 | KIF1B isoform 4 (UniProt O60333) | 0.002 | -0.067 | 0.048 | 0.035 | 0.011 | -0.043 | 0.03 | 0.052 | 0.029 | -0.149
2 | LEMD3 (UniProt Q9Y2U8) | 0.072 | -0.12 | -0.084 | -0.016 | -0.003 | 0.006 | -0.015 | 0.114 | -0.002 | -0.095
3 | LIMD1 (UniProt Q9UGP4) | -0.03 | 0.005 | -0.007 | -0.071 | -0.032 | 0.011 | 0.039 | 0.042 | -0.01 | 0.008
4 | LMNA (UniProt P02545) | -0.054 | 0.064 | 0.102 | -0.231 (active) | -0.013 | -0.098 | 0.069 | -0.035 | 0.018 | 0.214 (active)
5 | MIF (UniProt P14174) | -0.027 | 0.025 | 0.111 | -0.048 | 0.197 | 0.079 | -0.019 | -0.025 | -0.019 | 0.055
6 | MCCC2 (UniProt Q9HCC0) | -0.004 | 0.028 | 0.027 | -0.053 | 0.054 | 0.051 | -0.011 | -0.022 | 0 | 0.047
7 | MICU1 isoform 3 (UniProt Q9BPX6) | -0.024 | -0.207 | -0.101 | 0.023 | -0.04 | -0.128 | -0.102 | 0.021 | -0.011 | -0.458 (active)
8 | LUC7L2 (UniProt Q9Y383) | -0.083 | 0.02 | 0.053 | -0.439 (active) | -0.002 | 0.031 | 0.065 | 0.03 | -0.03 | 0.111
9 | LMNB1 (UniProt P20700) | -0.01 | 0.038 | 0.108 | -0.172 | -0.018 | -0.03 | 0.096 | -0.022 | -0.003 | 0.041
10 | ITIH4 (UniProt Q14624) | -0.107 | -0.102 | 0.129 | -0.005 | 0.103 | -0.387 | -0.033 | -0.031 | -0.291 | -0.402
11 | MAP3K7 (UniProt O43318) | 0.093 | -0.193 | -0.035 | 0.135 | 0.08 | -0.036 | -0.011 | 0.118 | -0.001 | -0.029
12 | LMNB2 (UniProt Q03252) | 0.007 | 0.039 | 0.179 | 0.079 | 0.072 | -0.003 | 0.03 | 0.033 | 0.019 | 0.016
13 | KCTD2 (UniProt Q14681) | 0.178 | 0.02 | -0.047 | 0.511 | 0.211 | 0.355 | -0.116 | -0.281 | 0.089 | 0.026
14 | JMJD6 isoform 3 (UniProt Q6NYC1) | -0.037 | 0.046 | 0.046 | -0.034 | 0.002 | -0.147 | 0.024 | 0.029 | 0.005 | 0.039
15 | IRAK4 (UniProt Q9NWZ3) | 0.034 | -0.025 | 0.003 | 0.046 | -0.01 | -0.107 | 0.061 | 0.104 | -0.047 | -0.05
16 | KIFBP (UniProt Q96EK5) | -0.036 | -0.025 | 0.079 | 0.08 | 0.007 | -0.051 | 0.065 | 0.085 | -0.053 | -0.139
17 | KTN1 (UniProt Q86UP2) | -0.016 | -0.078 | -0.028 | 0.122 | -0.027 | -0.047 | -0.007 | 0.097 | 0.094 | -0.207
18 | IWS1 (UniProt Q96ST2) | 0.077 | 0.146 | 0.132 | 0.119 | 0.028 | 0.108 | 0.058 | 0.062 | -0.134 | 0.061
19 | KEL (UniProt P23276) | 0.002 | 0.084 | -0.048 | -0.07 | 0.015 | -0.341 | -0.01 | 0.019 | 0.028 | 0.047
20 | ILF2 (UniProt Q12905) | -0.168 | -0.164 | -0.153 | 0.206 | -0.126 | 0.07 | -0.024 | 0.022 | 0.063 | 0.038
21 | IPO11 isoform 2 (UniProt Q9UI26) | 0.037 | 0 | -0.015 | -0.082 | 0.041 | -0.076 | 0.025 | 0.007 | -0.028 | 0.051
22 | ITPRIP (UniProt Q8IWB1) | -0.002 | 0.056 | 0.012 | -0.039 | 0.005 | -0.049 | 0.045 | 0.038 | 0.062 | -0.037
23 | KSR1 (UniProt Q8IVT5) | -0.017 | -0.287 | 0.036 | 0.047 | 0.031 | -0.067 | -0.221 | -0.017 | 0.052 | -0.113
24 | MED16 (UniProt Q9Y2X0) | -0.04 | -0.072 | -0.071 | 0.06 | -0.053 | -0.098 | -0.096 | 0.063 | 0.08 | -0.097
25 | IGFBP4 (UniProt P22692) | -0.066 | 0.064 | 0.022 | -0.114 | 0.02 | -0.229 | -0.021 | -0.007 | 0 | -0.233
26 | KDM5D isoform 3 (UniProt Q9BY66) | -0.004 | 0.038 | -0.005 | -0.054 | 0.057 | -0.051 | 0.212 | 0.125 | 0.108 | 0
27 | MFSD5 isoform 2 (UniProt Q6N075) | 0.069 | -0.039 | -0.04 | -0.046 | 0.112 | -0.045 | 0.144 | -0.004 | 0.004 | 0.051
28 | ILF3 isoform 7 (UniProt Q12906) | -0.159 | -0.074 | -0.181 | 0.286 | -0.092 | 0.1 | 0.039 | -0.001 | 0.118 | 0.034
29 | KRAS isoform 2 (UniProt P01116) | 0.03 | 0.024 | -0.016 | 0.019 | -0.084 | -0.05 | -0.079 | -0.018 | -0.019 | -0.09
30 | LARP1 (UniProt Q6PKG0) | -0.04 | -0.097 | -0.172 | 0.134 | -0.121 | 0.026 | -0.001 | 0.01 | 0.06 | -0.166

From the supplement of paper PMC10849652
